Screening results (PubChem BioAssay)
Many of the other results were omitted from the sample, so hits are more common in it than they were.
HIV RNase H inh: inhibitors of HIV-1 reverse transcriptase RNase H | P04585 | RT-RNase H RNA/DNA duplex cleavage, fluorescence | inhibition, % at 10 µM | 65,000 tested, 1.9% active | AID 565; in the data active means inhibition above about 50%
RmlCD inh mix: mixture blocks RmlC and RmlD coupled enzyme activity | RmlC/RmlD coupled enzyme inhibition, 384-well mixture HTS | inhibition, % at 5.5 µM | 110,000 tested, 0.39% active; in the data active means inhibition above about 30%, passing the limit was not always enough; inconclusive means no clear call, values can overlap the other calls
* = called active by the depositor; ? = inconclusive; / = no result shown.

SMILES	HIV RNase H inh	RmlCD inh mix
CCCCCCc1cc2cc(-c3nnc(-c4ccccc4O)o3)c(=O)oc2cc1O	46	162*
CN(C)C(=O)c1c2c(nc3ccccc13)-c1ccccc1CC2	/	11
CCSC1=C(C#N)C(c2ccc(OC)c(OC)c2)CC(=O)N1 (configuration not stated)	-7	7
CCC(=O)Nc1ccc(/C(C)=N\NS(=O)(=O)c2ccc(C)cc2)cc1	/	-7
O=C(CCN1C(=O)c2ccccc2C1=O)Nc1ccc(F)cc1	-6	2
N#Cc1nc(-c2ccc(OCc3ccccc3)cc2)oc1N1CCC(C(N)=O)CC1	45	/
CCOC(=O)c1c(C)sc2c1N(C(C)=O)c1cc(Cl)ccc1S2	/	-8
COC(=O)c1ccc(OCC(O)CN(CC(C)C)CC(C)C)cc1 (configuration not stated)	3	21
Cc1ccc(-c2nn3c(C)nnc3s2)cc1NC(=O)c1ccc(-c2ccc(Cl)cc2Cl)o1	60*	-19
Cc1ccc2cccnc2c1NC(=S)NC(=O)c1ccccc1	/	-45
CCCCn1c2nc3ccccc3nc2c2c(=N)oc(C)nc21	-10	/
O=c1cc(O)c2ccc(O)cc2o1	/	104
Cc1cc(NC(=O)c2ccc3c(c2)C(=O)N(C)C3=O)no1	/	3
CCOC(=O)c1sc2nc(-c3ccco3)c3c(c2c1N)CC(C)(C)OC3	90*	12
Cc1noc(C)c1C(=O)OCC(=O)NCCC1=CCCCC1	3	-17
COc1ccc(NC(=O)c2oc3ccccc3c2NC(=O)c2ccc(OC)c(OC)c2)c(OC)c1	6	/
Cc1ccc2cc3cc(C(=O)NCc4ccco4)oc3nc2c1	51*	34
COC(=O)c1sc2ccccc2c1N	54*	-5
CN(C)/C=N/C(=S)Nc1ccc(Br)cc1F	/	12
CCN(CC)C(=O)c1sc2nc(-c3cccs3)cc(-c3cccs3)c2c1N	52*	/
O=C(Nc1ccc(N2CCCC2)cc1)c1cccc(F)c1	59*	7
CC1CCC(NC(=O)c2ccc3c(c2)S(=O)(=O)c2ccccc2C3=O)CC1 (configuration not stated)	/	9
COc1ccc(-n2cnnc2SCC(=O)c2cc(C)n(Cc3cccs3)c2C)cc1	1	-3
CCCCCc1ccc(CC(=O)O)cc1	-8	/
COc1ccc(C(=O)Cn2c(C(=O)/C=C/c3ccccc3)nc3ccccc32)cc1	/	1
SMILES	HIV RNase H inh	RmlCD inh mix
COc1ccc(-c2nnc(SCc3c(C)noc3C)n2N)cc1OC	/	-4
COc1ccc(/C(O)=C2\C(=O)C(=O)N(c3cc(C)on3)C2c2ccccc2OC)cc1 (configuration not stated)	8	0
O=C(NCc1ccc(F)cc1)c1ccc2c(c1)S(=O)(=O)c1ccccc1C2=O	/	5
CCOC(=O)c1sc2nc(SCC(=O)NCc3ccco3)n(Cc3ccccc3)c(=O)c2c1C	66*	/
COc1cccc2cc3c(=O)n(-c4ccccc4)nc-3oc12	53*	-22
CCOC(=O)c1c(NC(=O)c2cc(CC(C)C)on2)sc(C(C)=O)c1C	/	-15
CCOC(=O)c1cnn(-c2nc(SC)nc3sc4c(c23)CCC4)c1N	55*	13
CC1CN(C(=O)c2cc3c(s2)CCC3)CC(C)O1 (configuration not stated)	-9	-12
O=C(Nc1cccc(-c2nc3ccccc3[nH]2)c1)c1cccc(NC(=O)c2ccco2)c1	64*	14
On1c(-c2ccccc2)nc2ccc(Cl)cc21	/	-2
O=c1oc2cc(O)ccc2c2ccccc12	/	-12
Cc1cc(C)c(Cn2c(=O)n(CCCC(=O)NCc3ccco3)c(=O)c3ccccc32)c(C)c1	80*	-13
CCN(CC)S(=O)(=O)c1cccc(C(=O)NC(Cc2c[nH]c3ccccc23)c2nnc3n2CCCCC3)c1 (configuration not stated)	/	-2
CC(=O)Oc1oc(-c2ccccc2)nc1C=Nc1ccccc1	/	20
COc1ccc(-c2nnc(SCC(=O)c3cc(C)n(Cc4cccs4)c3C)o2)cc1	58*	-6
CCOC(=O)N1CCC(N2C(=O)c3ccccc3C2Nc2ccc3c(C)cc(=O)oc3c2)CC1 (configuration not stated)	4	89*
O=C(CSc1cn(CCNC(=O)c2cccs2)c2ccccc12)NCc1ccccc1	/	-7
CCCNc1cc(C)c(C#N)c2nc3ccccc3n12	/	55
COC(=O)c1sc(=S)sc1C(=O)OC	52*	-1
Cc1c(C(=O)OCC2CCCO2)[nH]c2c1C(=O)CC(c1ccc(N(C)C)cc1)C2 (configuration not stated)	1	8
N=c1c(C(=O)NCc2ccc(F)cc2)cc2c(=O)n3ccccc3nc2n1CCCN1CCOCC1	-19	31*
CCOc1cc2[nH]c(=O)n(CCC(=O)NCCc3ccccc3)c(=O)c2cc1OCC	64*	5
COc1ccc(N(CC(=O)Nc2cc(C(=O)O)ccc2C)S(=O)(=O)c2c(C)noc2C)cc1	-15	-18
CC(C)(C)c1cc(NC(=O)CCSc2nnc3ccccn23)cc(C(C)(C)C)c1	/	11
COc1ccc2[nH]c(=O)c(-c3nnn(-c4ccc(Cl)c(Cl)c4)n3)cc2c1	/	8
SMILES	HIV RNase H inh	RmlCD inh mix
CC(=O)n1cc(C(C[N+](=O)[O-])SCCN)c2ccccc21 (configuration not stated)	/	-23
CCOC(=O)c1nn(-c2ccc(OC)cc2)c(=O)c2c(N)scc12	75*	10
O=C(Nc1nnc(-c2ccccc2)o1)c1nc2ccccc2s1	66*	29
Cc1ccc(-c2nc3cccnc3o2)cc1NC(=O)COc1ccc(Cl)cc1C	53*	-33
Cc1cc(C(=O)Nc2sc3c(c2C#N)CCC3)no1	22	11
Cc1cc(C)c2nc(C(F)(F)F)nc(NCCCN3CCOCC3)c2c1	/	-6
S=c1[nH]nc(-c2ccco2)n1-c1cccc2ccccc12	54*	12
COc1cccc(N=Cc2ccc(O)cc2O)c1	53*	5
CCOc1ccc(S(=O)(=O)Nc2ccc(F)cc2)c(C)c1C	/	6
CC1(C)Cc2c(C#N)c(N3CCN(C(=O)c4ccccc4)CC3)nc(-c3ccco3)c2CS1	56*	-25
NC(=O)c1c(NC(=O)CN2CCCC2)sc2c1CCCC2	0	6
O=C(Cc1ccccc1)Nc1ccccc1C(=O)O	/	-10
Cc1ccc(N2CSC3=C(C#N)C(c4cccs4)CC(=O)N3C2)cc1 (configuration not stated)	/	6
COc1ccccc1C1c2c(oc3ccc(Cl)cc3c2=O)C(=O)N1c1cc(C)on1 (configuration not stated)	51*	/
COC(=O)c1ccc(CSc2nc3c(cnn3-c3ccc(F)cc3)c(=O)[nH]2)o1	7	-10
CCCC(C)NS(=O)(=O)c1ccc(OC)c(C)c1 (configuration not stated)	/	-8
CCCCCCn1c(SCCC)nc2c1c(=O)[nH]c(=O)n2C	-2	5
CCCCCCN=CC1=C(O)C(C(=O)OC)C(C)(C)CC1=O (configuration not stated)	-3	-6
COc1ccc(C2CC(=O)C(C=NCCN3CCN(C(C)=O)CC3)=C(O)C2)cc1 (configuration not stated)	/	11
